Reference: ChEMBL document CHEMBL1961873, “Compounds: GSK PKIS; Assays: Nanosyn kinase panel” (2012)

Assays:
[1] = target: Mitogen-activated protein kinase kinase kinase kinase 4 (Homo sapiens) (UniProt O95819); conditions: at 1 µM;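 further: reported figure is an averaged inhibition value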
[2] = target: Dual specificity mitogen-activated protein kinase kinase 1 (Homo sapiens) (UniProt Q02750); conditions: at 0.1 µM
[3] = target: Dual specificity mitogen-activated protein kinase kinase 1 (Homo sapiens) (UniProt Q02750); conditions: at 1 µM
[4] = target: Misshapen-like kinase 1 (Homo sapiens) (UniProt Q8N4C8); conditions: at 0.1 µM
[5] = target: Misshapen-like kinase 1 (Homo sapiens) (UniProt Q8N4C8); conditions: at 1 µM
[6] = target: T1, Serine/threonine-protein kinase 4 (Homo sapiens) (UniProt Q13043); conditions: at 0.1 µM
T1 sequence (whole entry): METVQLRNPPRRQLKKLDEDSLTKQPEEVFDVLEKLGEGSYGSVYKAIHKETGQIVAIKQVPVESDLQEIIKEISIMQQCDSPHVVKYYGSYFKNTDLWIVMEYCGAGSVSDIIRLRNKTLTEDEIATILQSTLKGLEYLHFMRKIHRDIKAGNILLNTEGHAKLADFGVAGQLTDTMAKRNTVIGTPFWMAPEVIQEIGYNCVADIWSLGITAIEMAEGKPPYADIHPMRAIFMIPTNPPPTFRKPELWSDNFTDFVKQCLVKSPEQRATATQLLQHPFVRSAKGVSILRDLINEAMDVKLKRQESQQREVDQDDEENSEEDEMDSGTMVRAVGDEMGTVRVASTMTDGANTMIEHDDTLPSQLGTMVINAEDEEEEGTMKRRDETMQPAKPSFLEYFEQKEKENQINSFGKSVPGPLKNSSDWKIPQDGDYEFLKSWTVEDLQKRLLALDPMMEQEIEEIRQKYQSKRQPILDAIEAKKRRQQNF

[7] = target: T1, Serine/threonine-protein kinase 4 (Homo sapiens); conditions: at 1 µM
[8] = target: T2, Serine/threonine-protein kinase 3 (Homo sapiens) (UniProt Q13188); conditions: at 0.1 µM
T2 sequence (whole entry): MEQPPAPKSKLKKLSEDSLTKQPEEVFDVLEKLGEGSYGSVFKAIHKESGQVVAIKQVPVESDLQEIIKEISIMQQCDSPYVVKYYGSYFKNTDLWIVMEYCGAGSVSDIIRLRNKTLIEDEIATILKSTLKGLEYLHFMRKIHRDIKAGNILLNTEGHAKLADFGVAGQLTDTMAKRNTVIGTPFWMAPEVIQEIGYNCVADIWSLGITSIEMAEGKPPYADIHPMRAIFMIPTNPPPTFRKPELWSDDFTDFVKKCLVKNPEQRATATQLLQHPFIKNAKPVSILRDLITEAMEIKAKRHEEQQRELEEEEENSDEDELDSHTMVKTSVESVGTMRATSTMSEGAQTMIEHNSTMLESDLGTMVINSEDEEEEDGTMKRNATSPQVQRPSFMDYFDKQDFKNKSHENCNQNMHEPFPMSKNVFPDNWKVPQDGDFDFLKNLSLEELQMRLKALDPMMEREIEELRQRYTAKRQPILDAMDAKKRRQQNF

[9] = target: T2, Serine/threonine-protein kinase 3 (Homo sapiens); conditions: at 1 µM
[10] = target: Serine/threonine-protein kinase 26 (Homo sapiens) (UniProt Q9P289); conditions: at 0.1 µM
[11] = target: Serine/threonine-protein kinase 26 (Homo sapiens) (UniProt Q9P289); conditions: at 1 µM
[12] = target: Serine/threonine-protein kinase PAK 1 (Homo sapiens) (UniProt Q13153); conditions: at 0.1 µM
[13] = target: Serine/threonine-protein kinase PAK 1 (Homo sapiens) (UniProt Q13153); conditions: at 1 µM
[14] = target: Serine/threonine-protein kinase PAK 2 (Homo sapiens) (UniProt Q13177); conditions: at 0.1 µM
[15] = target: Serine/threonine-protein kinase PAK 2 (Homo sapiens) (UniProt Q13177); conditions: at 1 µM
[16] = target: Serine/threonine-protein kinase PAK 3 (Homo sapiens) (UniProt O75914); conditions: at 0.1 µM
[17] = target: Serine/threonine-protein kinase PAK 3 (Homo sapiens) (UniProt O75914); conditions: at 1 µM
[18] = target: Serine/threonine-protein kinase PAK 5 (Homo sapiens) (UniProt Q9P286); conditions: at 0.1 µM
[19] = target: Serine/threonine-protein kinase PAK 5 (Homo sapiens) (UniProt Q9P286); conditions: at 1 µM
[20] = target: Serine/threonine-protein kinase PAK 6 (Homo sapiens) (UniProt Q9NQU5); conditions: at 0.1 µM;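 further: mean PAK6 inhibition reported from the GSK PKIS screen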
Chain of Serine/threonine-protein kinase PAK 6 (Homo sapiens) (Q9NQU5 whole entry, looked up): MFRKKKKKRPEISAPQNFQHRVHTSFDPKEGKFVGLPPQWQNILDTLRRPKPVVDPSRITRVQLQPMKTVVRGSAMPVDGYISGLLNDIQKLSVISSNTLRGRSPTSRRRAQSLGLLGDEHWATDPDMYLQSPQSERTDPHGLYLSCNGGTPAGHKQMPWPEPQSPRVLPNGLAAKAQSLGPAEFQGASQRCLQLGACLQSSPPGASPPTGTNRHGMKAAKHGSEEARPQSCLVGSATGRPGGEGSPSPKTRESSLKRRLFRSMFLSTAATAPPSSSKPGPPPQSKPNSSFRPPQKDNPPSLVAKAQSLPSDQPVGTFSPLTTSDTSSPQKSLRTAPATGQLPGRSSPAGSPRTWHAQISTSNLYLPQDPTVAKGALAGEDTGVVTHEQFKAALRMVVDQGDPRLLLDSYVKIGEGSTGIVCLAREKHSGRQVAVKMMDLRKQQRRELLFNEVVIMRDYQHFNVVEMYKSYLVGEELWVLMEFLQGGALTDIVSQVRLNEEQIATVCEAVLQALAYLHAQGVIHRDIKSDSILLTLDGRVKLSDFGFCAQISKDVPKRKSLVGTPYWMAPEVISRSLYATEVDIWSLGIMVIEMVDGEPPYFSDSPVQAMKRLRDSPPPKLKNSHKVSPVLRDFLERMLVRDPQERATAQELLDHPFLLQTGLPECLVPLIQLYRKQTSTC

Chain of Mitogen-activated protein kinase kinase kinase kinase 4 (Homo sapiens) (O95819 2-1239 limits assumed): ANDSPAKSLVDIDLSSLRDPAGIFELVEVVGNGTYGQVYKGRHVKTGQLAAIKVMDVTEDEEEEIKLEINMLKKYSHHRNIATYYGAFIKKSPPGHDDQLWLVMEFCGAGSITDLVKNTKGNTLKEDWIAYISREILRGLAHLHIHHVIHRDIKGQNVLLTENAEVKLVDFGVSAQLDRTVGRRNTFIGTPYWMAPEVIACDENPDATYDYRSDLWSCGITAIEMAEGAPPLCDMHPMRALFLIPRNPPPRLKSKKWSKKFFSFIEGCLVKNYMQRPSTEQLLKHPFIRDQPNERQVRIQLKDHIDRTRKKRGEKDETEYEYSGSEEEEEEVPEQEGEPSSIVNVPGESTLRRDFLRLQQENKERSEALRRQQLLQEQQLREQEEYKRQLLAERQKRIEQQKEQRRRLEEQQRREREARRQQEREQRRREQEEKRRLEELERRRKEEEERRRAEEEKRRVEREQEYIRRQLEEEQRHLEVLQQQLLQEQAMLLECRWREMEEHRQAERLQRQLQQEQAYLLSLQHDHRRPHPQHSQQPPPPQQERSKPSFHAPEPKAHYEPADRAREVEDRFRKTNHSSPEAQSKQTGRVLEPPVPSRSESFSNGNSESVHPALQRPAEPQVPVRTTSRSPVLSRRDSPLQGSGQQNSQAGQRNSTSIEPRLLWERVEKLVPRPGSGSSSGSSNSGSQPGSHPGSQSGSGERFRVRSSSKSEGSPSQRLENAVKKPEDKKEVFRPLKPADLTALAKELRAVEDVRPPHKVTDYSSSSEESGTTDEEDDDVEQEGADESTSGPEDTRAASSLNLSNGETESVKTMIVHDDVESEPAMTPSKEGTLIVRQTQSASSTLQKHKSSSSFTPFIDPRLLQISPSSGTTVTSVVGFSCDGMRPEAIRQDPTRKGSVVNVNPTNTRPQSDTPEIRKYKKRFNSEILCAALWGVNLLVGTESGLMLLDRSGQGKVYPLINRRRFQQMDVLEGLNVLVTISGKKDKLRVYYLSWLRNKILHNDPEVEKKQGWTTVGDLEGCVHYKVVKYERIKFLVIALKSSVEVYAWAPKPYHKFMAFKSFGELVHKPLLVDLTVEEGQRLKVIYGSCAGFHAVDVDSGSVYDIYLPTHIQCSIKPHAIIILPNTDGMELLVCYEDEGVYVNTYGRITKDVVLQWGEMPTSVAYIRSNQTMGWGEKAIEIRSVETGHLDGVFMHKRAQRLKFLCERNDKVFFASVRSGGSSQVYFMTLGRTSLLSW
Chain of Serine/threonine-protein kinase PAK 1 (Homo sapiens) (Q13153 whole entry): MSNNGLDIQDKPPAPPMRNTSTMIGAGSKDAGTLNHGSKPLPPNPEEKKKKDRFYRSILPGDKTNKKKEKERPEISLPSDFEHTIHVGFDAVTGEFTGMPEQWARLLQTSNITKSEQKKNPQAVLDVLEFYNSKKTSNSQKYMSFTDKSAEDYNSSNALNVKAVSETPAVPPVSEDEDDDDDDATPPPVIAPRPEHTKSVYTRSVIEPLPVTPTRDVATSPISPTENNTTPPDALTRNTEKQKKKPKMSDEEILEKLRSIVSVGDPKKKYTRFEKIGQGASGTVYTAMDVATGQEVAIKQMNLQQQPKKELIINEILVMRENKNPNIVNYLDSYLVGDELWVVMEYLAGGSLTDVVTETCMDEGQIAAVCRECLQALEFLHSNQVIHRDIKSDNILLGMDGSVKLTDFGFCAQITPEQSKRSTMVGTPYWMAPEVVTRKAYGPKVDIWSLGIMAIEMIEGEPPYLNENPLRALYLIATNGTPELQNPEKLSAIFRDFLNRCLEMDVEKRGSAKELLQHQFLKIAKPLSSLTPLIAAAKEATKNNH
Chain of Serine/threonine-protein kinase PAK 3 (Homo sapiens) (O75914 whole entry, looked up): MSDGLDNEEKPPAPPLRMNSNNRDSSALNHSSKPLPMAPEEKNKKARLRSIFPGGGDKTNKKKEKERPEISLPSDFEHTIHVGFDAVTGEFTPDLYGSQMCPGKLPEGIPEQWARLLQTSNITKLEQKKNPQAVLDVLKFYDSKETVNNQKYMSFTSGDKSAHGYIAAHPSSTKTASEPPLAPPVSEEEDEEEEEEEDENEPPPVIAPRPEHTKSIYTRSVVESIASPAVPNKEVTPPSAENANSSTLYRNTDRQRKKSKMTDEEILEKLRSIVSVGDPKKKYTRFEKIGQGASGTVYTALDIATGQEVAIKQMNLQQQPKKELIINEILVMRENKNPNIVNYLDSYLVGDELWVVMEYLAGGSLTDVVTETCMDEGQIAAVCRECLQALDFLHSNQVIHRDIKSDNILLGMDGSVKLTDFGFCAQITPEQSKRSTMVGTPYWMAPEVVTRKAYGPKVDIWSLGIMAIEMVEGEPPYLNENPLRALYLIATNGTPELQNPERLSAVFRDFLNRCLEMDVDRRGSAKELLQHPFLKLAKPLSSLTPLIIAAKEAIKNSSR
Chain of Dual specificity mitogen-activated protein kinase kinase 1 (Homo sapiens) (Q02750 whole entry): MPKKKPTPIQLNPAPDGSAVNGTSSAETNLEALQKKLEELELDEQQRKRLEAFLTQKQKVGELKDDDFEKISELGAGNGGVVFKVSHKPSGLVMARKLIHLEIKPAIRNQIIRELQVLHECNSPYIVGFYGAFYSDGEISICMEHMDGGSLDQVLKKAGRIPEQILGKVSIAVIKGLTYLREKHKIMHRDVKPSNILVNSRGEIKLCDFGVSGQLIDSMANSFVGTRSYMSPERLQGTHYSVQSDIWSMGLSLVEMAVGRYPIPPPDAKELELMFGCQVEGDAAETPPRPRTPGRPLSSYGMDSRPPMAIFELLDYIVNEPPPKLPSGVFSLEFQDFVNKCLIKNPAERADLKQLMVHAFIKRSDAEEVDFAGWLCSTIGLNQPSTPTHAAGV
Chain of Serine/threonine-protein kinase 26 (Homo sapiens) (Q9P289 2-416 limits assumed): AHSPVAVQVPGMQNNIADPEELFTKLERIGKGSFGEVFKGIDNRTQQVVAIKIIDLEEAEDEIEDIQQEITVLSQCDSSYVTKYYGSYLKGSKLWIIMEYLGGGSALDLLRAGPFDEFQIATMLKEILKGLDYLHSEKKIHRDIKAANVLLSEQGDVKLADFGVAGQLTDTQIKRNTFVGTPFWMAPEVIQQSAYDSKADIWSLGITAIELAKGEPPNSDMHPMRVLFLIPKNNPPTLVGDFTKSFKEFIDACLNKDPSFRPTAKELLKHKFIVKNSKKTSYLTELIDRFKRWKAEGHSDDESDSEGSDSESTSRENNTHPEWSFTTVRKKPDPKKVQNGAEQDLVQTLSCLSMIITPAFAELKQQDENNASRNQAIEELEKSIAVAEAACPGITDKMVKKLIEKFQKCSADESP
Chain of Serine/threonine-protein kinase PAK 5 (Homo sapiens) (Q9P286 whole entry, looked up): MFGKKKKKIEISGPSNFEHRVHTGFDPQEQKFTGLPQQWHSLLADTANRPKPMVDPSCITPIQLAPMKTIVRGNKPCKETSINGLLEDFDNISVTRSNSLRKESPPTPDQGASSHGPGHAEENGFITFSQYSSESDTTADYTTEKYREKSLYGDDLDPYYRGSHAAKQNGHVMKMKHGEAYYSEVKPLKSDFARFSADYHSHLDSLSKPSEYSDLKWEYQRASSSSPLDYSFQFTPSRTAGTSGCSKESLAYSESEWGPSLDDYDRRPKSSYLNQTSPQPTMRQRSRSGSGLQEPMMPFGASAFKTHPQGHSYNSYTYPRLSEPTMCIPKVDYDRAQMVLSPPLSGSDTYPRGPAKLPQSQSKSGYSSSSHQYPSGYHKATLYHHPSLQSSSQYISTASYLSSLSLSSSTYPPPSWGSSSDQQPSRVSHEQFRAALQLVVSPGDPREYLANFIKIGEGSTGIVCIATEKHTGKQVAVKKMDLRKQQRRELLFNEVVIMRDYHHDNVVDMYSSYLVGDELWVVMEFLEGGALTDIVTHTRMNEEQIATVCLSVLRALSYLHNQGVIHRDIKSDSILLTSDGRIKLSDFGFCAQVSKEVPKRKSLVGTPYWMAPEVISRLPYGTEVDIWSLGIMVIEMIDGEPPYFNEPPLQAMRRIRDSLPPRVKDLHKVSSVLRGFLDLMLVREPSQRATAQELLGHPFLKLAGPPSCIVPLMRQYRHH

SMILES	inhibition [1] [%]	inhibition [2] [%]	inhibition [3] [%]	inhibition [4] [%]	inhibition [5] [%]	inhibition [6] [%]	inhibition [7] [%]	inhibition [8] [%]	inhibition [9] [%]	inhibition [10] [%]	inhibition [11] [%]	inhibition [12] [%]	inhibition [13] [%]	inhibition [14] [%]	inhibition [15] [%]	inhibition [16] [%]	inhibition [17] [%]	inhibition [18] [%]	inhibition [19] [%]	inhibition [20] [%]
FC(F)(F)c1cccc(Nc2nccc(-c3cnn4nc(-c5ccccc5)ccc34)n2)c1	3.3	2.8	3.14	3.38	3.06	1.12	3.6	3.94	3.81	0.42	-3.24	6.28	3.48	0.33	0.77	2.74	2.27	-0.43	-0.64	-2.37
COc1cc2ncn(-c3cc(OCc4cccs4)c(C(N)=O)s3)c2cc1OC	67.2	3.5	2.83	18	63.5	20.6	65.5	19.5	62.6	2.25	0.69	5.82	5.75	0.62	0.03	2	4.56	8.19	8.5	6.2
CCc1ccc(Oc2nccc(-c3c(-c4ccc(F)cc4)ncn3C3CCNCC3)n2)cc1	11.4	3.92	8.98	4.83	12.1	3.84	5.43	5.44	5.88	0.4	2.83	4.48	10.2	1.26	2.44	4.22	5.69	6.56	9.57	-5.49
COc1ccc(C2=C(N3CCc4ccccc43)C(=O)NC2=O)cc1	12.6	5.11	4.03	7.89	11	7.03	7.64	6.94	6.17	-0.57	2.06	7.07	7.47	1.61	1.57	4.96	5.37	4.64	2.28	3.36
CCC(=O)Nc1ccc(C)c(-c2ccc(C(=O)NCC3CC3)cc2)c1	5.43	3.72	2.87	7.03	5.64	2.76	3.12	3.02	2.84	-1.82	-3.71	3.98	9.02	0.42	0.8	2.56	3.37	-0.07	-2.96	-8.71
O=C(Nc1ccc(Oc2ccc3[nH]c(NC(=O)c4ccccc4)nc3c2)cc1)Nc1cc(C(F)(F)F)ccc1F	5.89	2.91	2.61	3.26	4.54	5.74	10.6	5.74	8.42	0.36	-0.48	5.49	5.94	2.09	2.3	2.23	2.99	3.8	4.86	
O=C1Nc2ccc(I)cc2C1=Cc1cc(Br)c(O)c(Br)c1	83.7	3.38	3.62	18.9	73.2	3.39	17.2	3.5	19.5	0.13	8.78	7.31	11.5	1.87	1.49	3.52	5.78	9.36	10.2	
Cc1ccc(C(=O)NC(C)C)cc1-c1ccc(C(=O)NCC2CC2)cc1	1.81	-2.99	-1.83	-3.61	-1.09	-3.24	-3.63	-4.19	-4.98	2.16	1.12	-1.5	-0.84	-1.39	-3.39	-3.81	-3.2	-4.56	-2.22	
Fc1ccc(-c2ncn(C3CCNCC3)c2-c2ccnc(Oc3ccc(Oc4ccccc4)cc3)n2)cc1	7.43	4.35	7.53	5.29	9.38	2.43	4.68	4.83	5.3	-1.41	2.78	6.63	8.97	2.19	3.52	4.8	8.51	5.41	6.5	-6.7
CN(C)CCOc1ccc(-c2cc(-c3ccc4c(c3)CCC4=NO)c(-c3ccncc3)o2)cc1	17.3	1.44	2.23	0.59	12.5	-0.36	0.8	-1.52	1.19	0.59	3.69	-4.98	-1.45	-1.68	-2.82	-1.69	-1.63	-8.32	-0.63	1.99
CN1CCN(CCCNc2nc3ccc(Oc4ccc(NC(=O)Nc5cc(C(F)(F)F)ccc5F)cc4)cc3[nH]2)CC1	2.12	2.3	1.94	1.67	1.26	3.59	3.57	2.61	3.55	1.41	0.74	3.77	2.58	1.22	1.06	1.62	2.65	1.27	8.65	-3.01
CN(C)CCCNc1nccc(-c2c(-c3ccc(F)cc3)nn3cc(C(F)(F)F)ccc23)n1	10.6	1.86	2.52	5.22	7.76	2.92	4.75	3.38	3.61	-0.11	0.55	-1.51	-0.15	1.45	1.67	1.76	2.77	0.97	1.58	2.33
COc1ccc2cc(-c3c(-c4ccncc4)nc(-c4ccc([S+](C)[O-])cc4C)n3C)ccc2c1 (configuration not stated)	17.7	-0.9	-1.09	0.1	12.5	-2.13	7.66	-0.9	17.3	0.68	3.65	-1.49	-0.86	-1.29	-1.27	-0.99	-1.45	-5.87	6.4	-2.81
